“And” between values parts separate entries of the source, which are not always exact repeats. Identical values can stand only once. Inconclusive results are not listed. Some compounds were tested as several samples or in several runs, with calls that do not always agree. The source made the active and inactive calls. Unless noted, calls come from the whole dose curve; as a rule, active = well fitted curve in the direction sought with a large enough effect in the repeat runs; inconclusive = weak or mixed curves; inactive = no such curve, though single readings can be large; an effect the other way counts as inactive or inconclusive.
Columns and labels:
[1] = molecular target: Progesterone receptor (Homo sapiens) (UniProt P06401); test: qHTS assay to identify small molecule antagonists of the progesterone receptor (PR) signaling pathway (AID 1346795; active = well fitted inhibition curve with a large enough effect in the signal ratio in the repeat runs, not every such curve was filed as active; the % refers to the signal ratio; note: potency is the fitted concentration of half-maximal effect)
Sequence of Progesterone receptor (Homo sapiens) (P06401 whole entry, looked up): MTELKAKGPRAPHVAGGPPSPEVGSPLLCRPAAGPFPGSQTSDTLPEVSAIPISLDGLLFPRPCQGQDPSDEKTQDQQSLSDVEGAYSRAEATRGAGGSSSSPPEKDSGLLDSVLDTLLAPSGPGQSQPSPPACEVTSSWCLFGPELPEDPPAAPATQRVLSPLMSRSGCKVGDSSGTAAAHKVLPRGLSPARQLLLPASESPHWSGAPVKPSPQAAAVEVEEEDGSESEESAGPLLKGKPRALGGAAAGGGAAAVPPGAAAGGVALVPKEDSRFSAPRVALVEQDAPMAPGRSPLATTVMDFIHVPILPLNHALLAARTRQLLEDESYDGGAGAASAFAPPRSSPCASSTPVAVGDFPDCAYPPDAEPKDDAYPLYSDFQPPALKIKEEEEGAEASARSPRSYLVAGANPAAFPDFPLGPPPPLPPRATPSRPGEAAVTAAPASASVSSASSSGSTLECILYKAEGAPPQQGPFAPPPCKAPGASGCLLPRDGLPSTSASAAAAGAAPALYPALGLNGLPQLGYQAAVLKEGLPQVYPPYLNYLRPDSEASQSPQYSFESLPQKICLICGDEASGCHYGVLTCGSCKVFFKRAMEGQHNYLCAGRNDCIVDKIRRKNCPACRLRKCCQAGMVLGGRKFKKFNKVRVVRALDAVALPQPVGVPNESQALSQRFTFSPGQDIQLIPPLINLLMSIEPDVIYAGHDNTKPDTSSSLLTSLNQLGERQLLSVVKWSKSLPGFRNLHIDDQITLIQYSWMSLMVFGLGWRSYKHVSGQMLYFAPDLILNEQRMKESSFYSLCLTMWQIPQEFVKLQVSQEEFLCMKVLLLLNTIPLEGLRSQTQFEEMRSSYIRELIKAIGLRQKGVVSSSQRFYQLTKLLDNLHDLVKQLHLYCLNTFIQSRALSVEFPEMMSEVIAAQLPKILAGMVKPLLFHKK
Method in brief: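 After 6 hr plating at 37C in 2% stripped-serum medium, PR-UAS-bla HEK293T cells got compounds, then 1 nM R5020. Sixteen hours later, LiveBLAzer substrate was applied for 2 hr at room temperature and fluorescence was recorded.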

[2] = qHTS assay to identify small molecule antagonists of the progesterone receptor (PR) signaling pathway - cell viability counter screen (AID 1346798); note: nearly all actives have a fitted effect of over 50% in size; note: potency is the fitted concentration of half-maximal effect
Method in brief: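 Viability was determined by ATP-based luminescence (CellTiter-Glo) in PR-UAS-bla HEK293T cells cultured in 2% charcoal-stripped serum and incubated 16 hr with compounds under R5020 stimulation.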

[3] = qHTS assay to identify small molecule agonists of the progesterone receptor (PR) signaling pathway - cell viability counter screen (AID 1346799; calls by dose curve; note: nearly all actives have a fitted effect of over 45% in size; note: potency is the fitted concentration of half-maximal effect)
Method in brief: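 Viability was scored by ATP luminescence (CellTiter-Glo, 30 min, room temperature) in the same wells used for the reporter readout, after 16 hr compound exposure of PR-UAS-bla HEK293T cells.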

[4] = qHTS assay to identify small molecule antagonists of the TGF-beta/Smad signaling pathway - cell viability counter screen (AID 1346824); note: nearly all actives have a fitted effect of over 50% in size; note: potency is the fitted concentration of half-maximal effect
Method in brief: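 Cytotoxicity counter-screen run in the same wells as the beta-lactamase Smad reporter read: CellTiter-Glo luminescence after 30 min at room temperature. HEK 293T SBE-bla cells had 5 hr compound exposure at 37 C with TGF-beta1 (0.25 ng/mL stock).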

[5] = qHTS assay to identify small molecule agonists of the TGF-beta/Smad signaling pathway - cell viability counter screen (AID 1346829); note: nearly all actives have a fitted effect of over 45% in size; note: potency is the fitted concentration of half-maximal effect
Method in brief: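 Cytotoxicity counter screen: CellTiter-Glo luminescence (30 min, room temperature) measured in the SBE-bla HEK 293T reporter wells after 5 hr compound treatment at 37 C and the 2 hr substrate step.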

[6] = Human pregnane X receptor (PXR) small molecule agonists, qHTS cell viability counter screen (AID 1346977); note: nearly all actives have a fitted effect of over 50% in size; note: potency is the fitted concentration of half-maximal effect
Method in brief: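 HepG2 cells stably carrying the PXR-Luc reporter are cultured with 5% charcoal-stripped FBS and treated with compounds for 24hr. CellTiter-Fluor is added at 23hr and fluorescence is read after 1hr.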

[7] = Caspase-3/7 induction in HepG2 cells by small molecules, qHTS assay (AID 1346978); note: nearly all actives have a fitted effect of over 15% in size; note: potency is the fitted concentration of half-maximal effect
Method in brief: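 Caspase-3/7 induction was measured by Caspase-Glo 3/7 luminescence (30 min, room temperature) after a 17 hr compound exposure of wild-type HepG2 cells seeded at 2,000 per well and pre-incubated 5 hr.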

[8] = qHTS assay to identify small molecule agonists of the TGF-beta/Smad signaling pathway (AID 1346859; active = well fitted activation curve with a large enough effect in the signal ratio in the repeat runs, not every such curve was filed as active; the % refers to the signal ratio; note: series mostly up to about 77 µM)
Method in brief: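 Dual-wavelength fluorescence (460/530 nm emission) quantified beta-lactamase expression under the Smad binding element in HEK 293T cells following 5 hr compound treatment at 37 C.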

[9] = molecular target: Thyrotropin-releasing hormone receptor (Homo sapiens) (UniProt P34981); test: qHTS assay to identify small molecule agonists of the thyrotropin-releasing hormone receptor (TRHR) signaling pathway (AID 1346891; calls by dose curve;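 note: HEK293 cells expressing TRHR with calcium dye readout; series mostly up to about 58 µM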)
Sequence of Thyrotropin-releasing hormone receptor (Homo sapiens) (P34981 whole entry, looked up): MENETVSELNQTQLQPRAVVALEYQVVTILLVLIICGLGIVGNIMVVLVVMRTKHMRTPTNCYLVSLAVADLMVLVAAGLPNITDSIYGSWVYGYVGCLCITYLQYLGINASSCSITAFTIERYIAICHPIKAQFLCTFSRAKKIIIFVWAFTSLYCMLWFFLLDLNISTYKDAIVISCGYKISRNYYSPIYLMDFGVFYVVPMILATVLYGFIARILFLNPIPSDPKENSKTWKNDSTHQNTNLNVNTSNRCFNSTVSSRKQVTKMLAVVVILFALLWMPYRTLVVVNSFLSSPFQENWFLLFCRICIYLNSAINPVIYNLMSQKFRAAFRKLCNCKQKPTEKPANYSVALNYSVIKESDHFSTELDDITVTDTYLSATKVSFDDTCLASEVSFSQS
Method in brief: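 Kinetic fluorescence (3 min, 1 s intervals) reported intracellular calcium after compound transfer onto TRHR-Hek293 cells pre-loaded with dye for 2 h at 37 °C.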

[10] = molecular target: Thyrotropin-releasing hormone receptor (Homo sapiens) (UniProt P34981); test: qHTS assay to identify small molecule antagonists of the thyrotropin-releasing hormone receptor (TRHR) signaling pathway (AID 1346877; active = well fitted inhibition curve with a large enough effect in the repeat runs, not every such curve was filed as active; note: potency is the fitted concentration of half-maximal effect)
Method in brief: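 HEK293/TRHR cells, 18 h, 37 °C; Ca2+ dye 2 h; cpd 5 min RT; TRH 1 nM final; fluorescence read 3 min, 1 s intervals; 15 concs, triplicate.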

Measured: Potency
% is set by controls: 0 for no effect and ±100 for the full control effect.

Cc1cccc([N+](=O)[O-])c1C(=O)O
not listed: [8] | [9] | [10]
inactive: all other assays above

C#CC(C)(CC)OC(=O)c1ccccc1C(=O)O (stereo not drawn)
inactive: [1] | [3] | [4] | [5] | [7]

CC(C)CCOCc1ccccc1
inactive: [1] | [3] | [4] | [5] | [8] | [6]

O=C(Cl)c1cccc(C(=O)Cl)c1
not listed: [8] | [10]
inactive: all other assays above

O=C1Nc2ccccc2C1(c1ccc(O)cc1)c1ccc(O)cc1
active: [1] 54.5 µM
inactive: [4] | [5] | [8] | [7]

CCN(CC)CCOc1ccc(/C(=C(\Cl)c2ccccc2)c2ccccc2)cc1
inactive: [4] | [8]

C=C(C)C(=O)O
not listed: [1] | [9]
inactive: all other assays above

CCCCCCCCCCCCc1ccccc1O
inactive: [8] | [10]
active: [2] 38.6 µM | [3] 53.8 µM and 30.6 µM | [4] 54.2 µM and 54.9 µM | [5] 49 µM | [6] 47.9 µM and 30.6 µM

CC(C)CCCCCCc1ccc(O)cc1
4.94 µM (active) and inactive: [3]
inactive: [5]
active: [2] 6.22 µM | [6] 50.1 µM | [7] 55.4 µM and 68.6 µM

CCCCCCC(O)CCCCCCCCCCC(=O)O (stereo not drawn)
inactive: [4] | [5] | [9] | [6] | [7]
active: [3] 48.7 µM and 15.4 µM

CCN(CC)c1ccc2c(C)cc(=O)oc2c1
not listed: [1] | [8] | [9]
inactive: all other assays above

CN1C(=O)c2ccc([N+](=O)[O-])cc2C1=O
not listed: [1] | [10]
inactive: all other assays above

NC(N)=Nc1nc(CSCC/C(N)=N/S(N)(=O)=O)cs1
inactive: [2] | [3] | [4] | [5] | [6] | [7]

CCCCCCCCCCCCCC[P+](CCCC)(CCCC)CCCC
active: [2] 30.5 µM and 54.5 µM | [3] 30.5 µM | [4] 10.9 µM and 27.5 µM | [5] 54.9 µM | [6] 6.31 µM and 13.7 µM | [7] 48.6 µM

CNCCC(Oc1ccc(C(F)(F)F)cc1)c1ccccc1 (stereo not drawn)
active: [2] 60.3 µM and 29.8 µM | [3] 30.2 µM and 13.3 µM | [6] 24 µM and 26.6 µM | [7] 26.9 µM
inactive: [4] | [5] | [10]

CC(C)(c1ccccc1)c1ccc(Nc2ccc(C(C)(C)c3ccccc3)cc2)cc1
inactive: [4] | [5] | [8] | [10] | [6]

CCCCCCCCCCCC[N+](C)(C)C
inactive: [4] | [5] | [10] | [9]

CC[C@]1(O)C[C@@H]2CN(CCc3c([nH]c4ccccc34)[C@@](C(=O)OC)(c3cc4c(cc3OC)N(C)[C@H]3[C@@](O)(C(=O)OC)[C@H](OC(C)=O)[C@]5(CC)C=CCN6CC[C@]43[C@@H]65)C2)C1
active: [6] 15 µM and 26.6 µM
not listed: [1] | [2] | [3]
inactive: all other assays above

CCc1ccc(C(c2ccc(CC)cc2)C(Cl)Cl)cc1
not listed: [1] | [6] | [10]
inactive: all other assays above

COc1ccc(CCN(C)CCCC(C#N)(c2ccc(OC)c(OC)c2)C(C)C)cc1OC (stereo not drawn)
inactive: [2] | [3] | [5] | [10] | [9]

O=c1n(CC2CO2)c(=O)n(CC2CO2)c(=O)n1CC1CO1 (stereo not drawn)
inactive: [2] | [4] | [5] | [10] | [9]

CN(C)c1ccc(C(=C2C=CC(=[N+](C)C)C=C2)c2ccccc2)cc1
active: [2] 8.63 µM and 6.68 µM and 7.5 µM | [3] 9.69 µM and 7.5 µM and 8.41 µM | [4] 8.49 µM [middle of 4 runs] | [5] 8.49 µM [middle of 4 runs] | [6] 2.37 µM [middle of 4 runs] | [7] 4.33 µM and 5.31 µM and 5.96 µM
inactive: [8]

O=C(O)c1cc(Cl)cc(Cl)c1
not listed: [1]
inactive: all other assays above

CN(C)c1ccc2nc3ccc(=[N+](C)C)cc-3sc2c1
active: [6] 1.86 µM and 9.69 µM and 10.6 µM
not listed: [1] | [7]
inactive: all other assays above

CCOc1ccc2c(c1)C(C)=CC(C)(C)N2
not listed: [1] | [8]
inactive: all other assays above

CC(C)(C)c1ccc(O)c(C(C)(C)C)c1
inactive: [4] | [8]

OCCOCCN1CCN(C(c2ccccc2)c2ccc(Cl)cc2)CC1 (stereo not drawn)
53.8 µM (active) and inactive: [7]
active: [3] 33.9 µM | [6] 24 µM
inactive: [4] | [5] | [10]

CC1COc2c(N3CCN(C)CC3)c(F)cc3c(=O)c(C(=O)O)cn1c23 (stereo not drawn)
not listed: [1] | [7] | [10]
inactive: all other assays above

O=C1OC2(c3ccc(O)cc3Oc3cc(O)ccc32)c2ccccc21
inactive: [2] | [3] | [4] | [5]
active: [10] 536 nM and 3.7 µM

Reference: PubChem BioAssay (Tox21)
